# Screening results from PubChem BioAssay.
# The list is not random: actives were taken first. Their share in the collection is about 7.9%.
# KB-3-1 tox – qHTS assay for MDR1-selective chemotherapeutics: Primary screen using the parental adenocarcinoma cell KB-3-1; Potency, µM (top dose mostly 46.1 µM), usual class: cytotoxic; 1.4% of 400,000 active; AID 1347075, 2019; KB-3-1 viability, CellTiter-Glo ATP luminescence, 72 h; note: % is set by controls: 0 for no effect and ±100 for the full control effect; nearly all actives have a fitted effect of over 60% in size
#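 Cytotoxicity measured as CellTiter-Glo luminescence after 72 h at 37 C. Compound titrations were pinned onto drug-naive KB-3-1 parental adenocarcinoma cells grown in DMEM with 10% FBS, and normalized data fitted to concentration-response curves.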
# HT1080 IDH1KD tx – qHTS for induction of synthetic lethality in tumor cells producing 2HG: qHTS for the HT-1080-IDH1KD cell line. HT-1080 IDH1 knockdown viability, ATP luminescence, 48 h. Potency, µM (series often up to 46.1 µM), for the others: at the highest dose activity, negative = toxicity, actives largely listed as cytotoxic. 2% of 360,000 active;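 note: 0% = DMSO wells and -100% = cell-free medium wells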
#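 Knockdown cells (IDH1KD HT-1080) received compounds 2 h after plating at 750 cells/well and were kept 48 h at 37 °C in 5% FBS RPMI. A CellTiter-Glo luminescence read gave % activity for curve fitting.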
# KB-V1 MDR tox – qHTS assay for MDR1-selective chemotherapeutics: Primary screen using the drug-selected MDR subline cells KB-V1 | KB-V1 MDR cells viability, CellTiter-Glo, 72 h | Potency, µM (titrated, usually from 46.1 µM), usual class: cytotoxic | 3.4% of 400,000 active; note: % is set by controls: 0 for no effect and ±100 for the full control effect; nearly all actives have a fitted effect of over 60% in size
#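 Cytotoxicity via CellTiter-Glo luminescence after 72 h compound exposure at 37 degrees C. Cells: drug-selected KB-V1 line, DMEM phenol-red free plus 10% FBS. Compounds tested at multiple concentrations; normalized data fitted to concentration-effect curves.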
# SW480 rereplic – A quantitative high throughput screen for small molecules that induce DNA re-replication in SW480 colon adenocarcinoma cells; Potency, µM (doses to about 46.1 µM), without a hit: top-dose re-replication activation, actives largely listed as activators; 1.8% of 340,000 active; SW480 DNA re-replication, Hoechst DNA content imaging, 48 h; AID 624297, 2012; note: % of control where 0% means no effect; nearly all actives have a fitted effect of over 55% in size
#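 Image-based read-out: total Hoechst fluorescence of nuclei (405 nm excitation, 500-530 nm emission), with hits raising the fraction of high-intensity nuclei. SW480 colon cells incubated 48 hr with compounds at 37 C.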
# HT1080-NT tox – qHTS for induction of synthetic lethality in tumor cells producing 2HG: qHTS for the HT-1080-NT fibrosarcoma cell line; Potency, µM (titrated, usually from 46.1 µM), inactives show top-dose activity, negative = less viability, actives largely listed as cytotoxic; 1.6% of 360,000 active; HT-1080-NT fibrosarcoma viability, CellTiter-Glo ATP luminescence, 48 h; AID 686970, 2013;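 note: NT is the 2HG producing partner of a matched IDH1 knockdown line; 0% = DMSO-treated cells and -100% = media-only wells without cells; nearly all actives have a fitted effect of over 55% in size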
#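 Toxicity toward the 2HG-producing NT line was scored as %Activity, normalised to DMSO and no-cell wells, from CellTiter-Glo luminescence after 48 hours' treatment.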
# MCF10A rereplic – A quantitative high throughput screen for small molecules that induce DNA re-replication in MCF 10a normal breast cells; MCF 10A DNA re-replication, Hoechst nuclear intensity, 48 h; Potency, µM (titrated, usually from 46.1 µM), without a hit: at the highest dose activity, positive = re-replication, usual class: activators; 2.9% of 350,000 active; AID 624296, 2012; note: % of control where 0% means no effect; nearly all actives have a fitted effect of over 50% in size
# Starred values were filed as active, the others as inactive; i = inactive; ? = inconclusive; · = no result shown; [ ] = dose if it differs, or a comment. Calls come from the whole dose curve; as a rule, active = well fitted curve in the direction sought with a large enough effect; inconclusive = small, poorly fitted or top-dose-only effect, or another doubt; inactive = no such curve, though single readings can be large; an effect the other way counts as inactive or inconclusive. Potency is the fitted concentration of half-maximal effect.
SMILES,KB-3-1 tox,HT1080 IDH1KD tx,KB-V1 MDR tox,SW480 rereplic,HT1080-NT tox,MCF10A rereplic
CSC1=NSC2=NC(=O)/C(=C/c3coc4ccccc4c3=O)C(=N)N12,i,-16%,?,-1%,-8%,?
Cc1nn(-c2nc(-c3ccco3)cc(C(F)(F)F)n2)c(C)c1Br,i,27%,i,-2%,29%,0%
COc1ccc(S(=O)(=O)Nc2cccc(N(C)S(C)(=O)=O)c2)cc1C,?,8%,15µM*,-67%,-3%,-8%
Cc1ccc([C@H]2C[C@H](O)[C@@H](n3cc(C4CC4)nn3)CN2CC2CCCCC2)cc1,i,22%,i,·,-4%,·
O=C(NCC1CC1)c1cc2c(c(-c3cccc(-c4ccccc4F)c3)n1)[C@@H](CCO)N(C(=O)CC1CC1)C2,i,?,?,·,21µM*,·
COc1cc(OC)cc(C(=O)Nc2nc(CC(=O)NCCc3ccccc3)cs2)c1,i,1%,?,-2%,-2%,4%
C/C(=N\NC(=O)Cn1ccc(C(F)(F)F)n1)c1ccc(N2CCOCC2)cc1,i,9%,i,5%,-16%,-9%
Cc1ccc(NC(=S)NCCSc2ccc(Cl)cc2)c(C)c1,i,0%,i,?,3%,23µM*
Cc1cccc(NCc2nc3ccccc3n2Cc2ccccc2)c1,i,?,?,-5%,-19%,44%[0.0737 µM]
Cc1ccc(OCCn2cc(Br)c(=O)[nH]c2=O)cc1,i,-9%,i,-10%,6%,4%
OC(Cc1cccnc1)(c1ccccc1)c1ccccc1,?,7%,18µM*,1%,7%,0%
OCCN(CCO)c1ccc(/C=C/c2ccnc3ccccc23)cc1,?,·,13µM*,·,·,·
COC(=O)c1ccc(S(=O)(=O)NCCc2ccccc2OC)n1C,i,-2%,?,-45%,1%,0%
O=C(O)c1cc(N2C(=O)C3C4C=CC(C4)C3C2=O)ccc1NCc1cccnc1 (stereo not given),i,9%,i,1%,13%,1%
O=Cc1sc(=O)n(Cc2cccc(C(=O)O)c2)c1Cl,i,16%,i,4%,8%,29µM*
Cc1ccc(/C=N/NC(=O)C2COc3ccccc3O2)s1 (stereo not given),2.1µM*,1.8µM*,?,2.8µM*,?,1.8µM*
Cc1cc(C(=O)CSc2nnc(-c3ccc(Cl)cc3)n2CC2CCCO2)c(C)n1C (stereo not given),i,-7%,6.5µM*,2%,0%,10%
Cc1cccc(C2=NN(c3ccccc3)[C@H](CO)[C@H]2c2ccccc2)c1,i,-26%,i,16µM*,-23%,2.3µM*
O=[N+]([O-])c1ccc2c(c1)c1ccccc1n2CCO,?,?,8.2µM*,?,?,?
Cc1ccc(N2CCN(c3ccc(C)cc3)C2c2cccnc2)cc1,i,-1%[9.24 µM],i,-5%,-27%,-3%
Cc1ccc2nc3c(cc(C(=O)NCCN4CCOCC4)c(=N)n3CCCN3CCOCC3)c(=O)n2c1,i,1%,i,1.8µM*,-1%,?
Cc1cc(C)cc(Nc2nc(-c3ccc(S(=O)(=O)N4CCCC4)cc3)cs2)c1,4.6µM*,?,?,29%,?,1%
O=S(=O)(c1ccccc1S(=O)(=O)N1CCCCC1)N1CCCCC1,i,-22%,15µM*,7%,?,3%
CCCCCCc1ccc(-c2ncc(N)cn2)cc1,i,?,i,7%,-24%,13µM*
Cc1ccc(C(=O)Nc2nnc(-c3ccc(C(C)(C)C)cc3)s2)cc1,i,7%,i,3%,15%,-9%
SMILES,KB-3-1 tox,HT1080 IDH1KD tx,KB-V1 MDR tox,SW480 rereplic,HT1080-NT tox,MCF10A rereplic
Cc1ccc2c(c1)C=CC(C#N)N2C(=O)c1ccccc1 (stereo not given),4.6µM*,1.5µM*,9.2µM*,2.1µM*,1.6µM*,?
CCN(Cc1nc2cc(Cl)ccc2c(=O)[nH]1)C(=O)c1ccc(C)c(NC(=O)c2ccco2)c1,i,2%,?,9%,-7%,?
COC1=C(Nc2ccc(O)cc2)C(=O)c2ccccc2C1=O,?,23µM*,?,?,10µM*,?
C=C1C(=O)[C@]23C[C@H]1CCC2[C@]1(C)C(=O)CC[C@@](C)(C(=O)O)C1C[C@@H]3O (stereo not given in full),?,8.2µM*,i,·,6.5µM*,·
C=C1[C@@H](O)CN(Cc2ccc(OC)cc2)S1(=O)=O,?,·,i,·,·,·
COc1cc(-c2cc3nc(NC4CCCCC4)ccn3n2)cc(OC)c1OC,i,16µM*,?,·,18µM*,·
Cc1ccc(S(=O)(=O)Oc2ccccc2/C=N/Nc2ccc(C(=O)O)cc2)cc1,i,-24%,?,?,-20%,18µM*
COC(=O)/C=C/c1cc(F)ccc1S(=O)(=O)Nc1ccccc1,i,·,?,·,·,·
N/C(=C\C(=O)c1cc(Cl)ccc1O)C(Cl)(Cl)Cl,?,13µM*,7.3µM*,10µM*,8.2µM*,12µM*
CCC/C(C)=N/NC(=O)c1ccccc1O,i,10%,i,16%,-3%,4%
O=[N+]([O-])c1ccc(N=Nc2c(Cl)cc(O)cc2Cl)cc1,18µM*,8.2µM*,i,?,6.5µM*,?
O=C1C(Cl)=C(N2CCCCC2)C(=O)C(Cl)=C1c1cnc(N2CCCCC2)s1,18µM*,16µM*,i,5.8µM*,?,5.8µM*
COC(=O)Nc1ccc(C)cc1NC(=O)OC,i,0%,i,1%,-1%,0%
Oc1ccc(/C=N/Nc2nc(N3CCCCCC3)nc(N3CCCCCC3)n2)c(O)c1,i,?,?,?,?,?
COc1ccc(S(=O)(=O)NNC(=O)c2csc(-n3nc(C)cc3C(F)(F)F)n2)cc1OC,i,-16%,i,-2%,-18%,3%
COc1ccc2c(ccc[n+]2CC(=O)c2ccc(C)cc2)c1,?,-26%,i,2%,0%,5%
Fc1cc(F)c2nc(Nc3nc4cc5c(cc4s3)OCO5)sc2c1,i,?,i,-17%,?,15µM*
